Compound activity: PubChem BioAssay, National Center for Advancing Translational Sciences (NCATS)
Compounds with a hit are over-represented: about 8% of the library has one in this group of screens.
LASV entry inh = Lassa virus entry inhibition. Lassa virus pseudotype entry inhibition, cell reporter. Potency, µM (doses to about 37.9 µM), for inactives: at the highest dose activity change, negative = inhibition, actives largely listed as inhibitors. 1.2% of 300,000 active; calls by dose curve; tested in HEK293 cells; also: potency is read from the fitted curve at half-maximal effect; % is scaled to controls: 0 for no effect and ±100 for the full control effect; nearly all actives have a fitted effect of over 50% in size
HCMV antiviral = inhibitors of human cytomegalovirus | 4.5% of 410,000 active | HFF cells, HCMV-luciferase reporter, 72 h; hits give low values | activity change, negative = inhibition, % at 57.5 µM; in the data active = activity change below about -60%; inconclusive = no clear call, values can overlap the other calls; inactive = above about -39%; also: % is scaled to controls: 0 for no effect and ±100 for the full control effect
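Two compound doses tested in HFFs infected with HCMV-luciferase, MOI 1 PFU/cell, 72 h at 37C. Lysate luminescence read with OneGlo; data normalized against buffer-only and 10uM Salinomycin inhibitor controls.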
HCV inh = inhibitors of hepatitis C virus infection; Huh7.5.1 HCVcc-Cre infection, luciferase reporter, 44 h; Potency, µM (doses to about 41.8 µM), for the others: at the highest dose activity change, negative = inhibition, actives largely listed as inhibitors; 3.4% of 340,000 active; active = well fitted inhibition curve with a large enough effect; inconclusive = small, poorly fitted or top-dose-only effect, or another doubt; inactive = no such curve, though single readings can be large or run the other way; also: potency is read from the fitted curve at half-maximal effect; % is scaled to controls: 0 for no effect and ±100 for the full control effect
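Infectious HCV cell culture screen: compound-treated cells (1,000/well, pre-plated 4 h) are infected with HCVcc-Cre at roughly 0.5 moi and grown 44 h. Infection is quantified by luciferase signal after 15 min substrate incubation at room temperature.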
FMDV inh = antivirals against foot and mouth disease virus; FMDV antiviral cell-based qHTS; Potency, µM (highest dose often 57.9 µM), for the others: at the top dose activity change, negative = inhibition, hits mostly inhibitors; 1.2% of 410,000 active; calls by dose curve; tested in HEK293T cells; also: read-out not given here; potency is read from the fitted curve at half-maximal effect; % is scaled to controls: 0 for no effect and ±100 for the full control effect; nearly all actives have a fitted effect of over 45% in size
SARS PLpro yeast = inhibitors of SARS-CoV papain-like protease in yeast; S. cerevisiae expressing SARS-CoV PLpro, growth rescue; Potency, µM (highest dose often 32.9 µM), without a hit: at the top dose activity, positive = growth rescue, actives largely listed as activators; 0.19% of 330,000 active; AID 485353; calls by dose curve; also: potency is read from the fitted curve at half-maximal effect; 0% is about no effect; nearly all actives have a fitted effect of over 55% in size
MARV entry inh = Marburg virus entry inhibition; Marburg virus pseudotyped entry inhibition, cell reporter; Potency, µM (doses to about 37.8 µM), without a hit: at the highest dose activity change, negative = inhibition, usual class: inhibitors; 1.8% of 300,000 active; calls by dose curve; tested in HEK293 cells; also: potency is read from the fitted curve at half-maximal effect; % is scaled to controls: 0 for no effect and ±100 for the full control effect
Starred values were filed as active, the others as inactive; ! = not confirmed by another sample; [ ] = another dose, or the depositor's remark.

O=[N+]([O-])c1ccc(N2CCN(Cc3ccccc3)CC2)c2c1no[n+]2[O-] was read as HCMV antiviral 53.1 and FMDV inh 28.2µM*.
For O=C(N/N=C/c1c[nH]c2ccccc12)C1CC1c1ccccc1 (stereo not drawn) the results were LASV entry inh 2.82µM*, HCMV antiviral -17.3, HCV inh inconclusive, FMDV inh inconclusive, SARS PLpro yeast 14.5% and MARV entry inh inconclusive.
Clc1ccc(COC(Cn2ccnc2)c2ccc(Cl)cc2Cl)c(Cl)c1 (stereo not drawn) was read as LASV entry inh inconclusive, HCMV antiviral -60.6*!, HCV inh inconclusive, FMDV inh inconclusive, SARS PLpro yeast -57.0% and MARV entry inh inconclusive.
Screening CCOc1ccccc1C(=O)Nc1cc(C(=O)NCCc2ccccc2)ccc1Cl returned LASV entry inh -16.2%, HCMV antiviral -10.1, HCV inh 2.51µM*, SARS PLpro yeast -3.9% and MARV entry inh 4.6%.
CCN(CC)c1ccc(-c2nc(-c3ccccc3C)no2)cc1[N+](=O)[O-] was read as LASV entry inh 9.5%[46.1 µM], HCMV antiviral 1.0, FMDV inh 14.6% and MARV entry inh 5.3%[46.1 µM].
Screening N=c1c2c(n(Cc3ccccc3)c3c1CCC3)CCC2 returned LASV entry inh 1.58µM*, HCMV antiviral -96.5*, HCV inh inconclusive, FMDV inh inconclusive, SARS PLpro yeast -4.4% and MARV entry inh inconclusive.
Screening CCNC(=O)Cc1c(OC)ccc2cc(Br)ccc12 returned HCMV antiviral -36.5, HCV inh -9.5%, FMDV inh -9.2% and SARS PLpro yeast 13.4%.
`COc1ccccc1CC(=O)Nc1nc(-c2ccc(F)c(F)c2)cs1` gave LASV entry inh inconclusive, HCMV antiviral -20.3, HCV inh 10µM*, FMDV inh -27.9%, SARS PLpro yeast 0.9% and MARV entry inh inconclusive.
`O=C(CC(=O)c1ccccc1O)c1ccc(F)cc1` gave LASV entry inh inconclusive, HCMV antiviral 23.5, HCV inh 31.6µM*, FMDV inh 28.0%, SARS PLpro yeast -31.4% and MARV entry inh inconclusive.
`Clc1ccccc1/C=C/c1nc(-c2ccccn2)no1` gave LASV entry inh inconclusive, HCMV antiviral inconclusive, HCV inh -27.1%, FMDV inh 3.98µM*, SARS PLpro yeast -3.0% and MARV entry inh inconclusive.
Screening C[n+]1ccn(CC(=O)c2ccc(Br)cc2)c1 returned LASV entry inh 10.5%, HCMV antiviral inconclusive, HCV inh -0.2%, FMDV inh -12.3%, SARS PLpro yeast 4.7% and MARV entry inh -3.1%.
COc1cccc(NC(=O)c2ccc(CN3CCc4ccccc4C3)cc2)c1 was read as HCMV antiviral inconclusive, HCV inh 1µM*, FMDV inh -21.6% and SARS PLpro yeast 0.1%.
`CCc1ccccc1NC(=O)CN(c1ccccc1OC)S(=O)(=O)c1ccc(C)cc1` gave LASV entry inh 1.0%[46.1 µM], HCMV antiviral -7.8, FMDV inh -9.7% and MARV entry inh -17.4%[46.1 µM].
Screening COc1ccc(OC)c(C(=O)c2coc3ccc(OC(C)=O)cc23)c1 returned LASV entry inh 11.2µM*, HCMV antiviral -19.9, HCV inh -7.4%, FMDV inh 11.6%, SARS PLpro yeast 29.8% and MARV entry inh inconclusive.
CC(=O)c1cccc(Nc2cc(C)nc3ccc(C)cc23)c1 was read as LASV entry inh -6.4%, HCMV antiviral -7.5, HCV inh inconclusive, FMDV inh -23.2%, SARS PLpro yeast 0.2% and MARV entry inh inconclusive.
COc1cccc2sc(N(CCCN(C)C)C(=O)c3ccc(S(=O)(=O)N4CCc5ccccc5C4)cc3)nc12 was read as LASV entry inh -3.8%[46.1 µM], HCMV antiviral inconclusive, HCV inh inconclusive, FMDV inh -7.2%, SARS PLpro yeast -6.9% and MARV entry inh inconclusive.
Oc1ccc(-c2nc3ccccc3s2)c(O)c1 was read as LASV entry inh 14.6%[46.1 µM], HCMV antiviral 18.9, HCV inh -4.6%, FMDV inh 22.2%, SARS PLpro yeast -6.5% and MARV entry inh inconclusive.
